From PubChem BioAssay
The sample as a whole holds a higher share of hits than the screen did.
PTK2B oligo ant: blocks oligomerization of human Pyk2 in cells | z-score (the deposit names both 25 µM and 10 µM) | actives 0.83% (n = 99,000) | Q293 cells, Pyk2 FERM NanoBiT luminescence; active compounds read low | AID 1347419 | Q14289;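 active means Z-score of -3 or lower, scaled per plate to the spread of control and sample wells; inactive means z-score above -3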;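 further: negative z-score means lost luminescence so less FERM oligomerization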
Target sequence (Q14289 whole entry, looked up): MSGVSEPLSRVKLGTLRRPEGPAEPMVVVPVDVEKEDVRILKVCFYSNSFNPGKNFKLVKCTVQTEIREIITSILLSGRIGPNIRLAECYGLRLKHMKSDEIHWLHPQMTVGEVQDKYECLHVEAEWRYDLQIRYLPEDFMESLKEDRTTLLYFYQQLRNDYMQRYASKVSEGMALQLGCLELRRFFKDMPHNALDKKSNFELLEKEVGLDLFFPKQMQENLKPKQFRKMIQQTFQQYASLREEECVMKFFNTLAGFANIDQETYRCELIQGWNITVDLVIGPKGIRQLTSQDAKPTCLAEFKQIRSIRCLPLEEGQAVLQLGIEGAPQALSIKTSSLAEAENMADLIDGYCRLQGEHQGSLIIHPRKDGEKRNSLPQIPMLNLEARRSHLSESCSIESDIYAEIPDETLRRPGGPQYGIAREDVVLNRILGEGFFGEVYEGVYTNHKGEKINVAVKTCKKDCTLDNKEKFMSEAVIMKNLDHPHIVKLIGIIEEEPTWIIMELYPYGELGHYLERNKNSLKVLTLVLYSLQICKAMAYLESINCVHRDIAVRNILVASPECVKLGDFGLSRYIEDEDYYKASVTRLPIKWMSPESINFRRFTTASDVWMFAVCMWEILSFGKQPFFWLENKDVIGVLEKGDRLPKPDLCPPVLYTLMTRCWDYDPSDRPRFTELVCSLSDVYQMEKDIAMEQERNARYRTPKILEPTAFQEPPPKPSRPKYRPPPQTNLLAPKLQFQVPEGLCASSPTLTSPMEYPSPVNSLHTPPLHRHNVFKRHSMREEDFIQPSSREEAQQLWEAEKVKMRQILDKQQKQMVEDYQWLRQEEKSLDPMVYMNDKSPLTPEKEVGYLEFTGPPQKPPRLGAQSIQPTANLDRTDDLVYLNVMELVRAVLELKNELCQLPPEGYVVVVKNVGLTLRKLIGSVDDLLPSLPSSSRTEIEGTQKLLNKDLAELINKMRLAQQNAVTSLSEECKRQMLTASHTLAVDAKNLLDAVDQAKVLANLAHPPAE
DAT uptake mod: modulates human dopamine transporter uptake under cocaine. Q01959. LLC-PK1 hDAT cells, [14C]-dopamine uptake with cocaine IC80; actives deviate in either direction. B-score at 10 µM. actives 1.3% (n = 110,000). AID 449768;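 active means Z score or B-score, a plate-position-corrected score, falls beyond the plate's 99.7% confidence bounds, in either direction; inactive means both scores lie inside the 99.7% bounds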;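 further: scored against the spread of the other compound wells on the same plate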
FAK inh: blocks human focal adhesion kinase activity. Q05397. biochemical FAK kinase activity assay. inhibition, %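 (tested at 7 µM)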. actives 0.84% (n = 97,000). AID 727; in the data active means inhibition above about 19%;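 further: 0% = DMSO and 100% = reference compound high control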
CD11b adhes enh: enhancers of human CD11b/CD18 binding to fibrinogen; actives 0.07% (n = 93,000); activation, % at 10 µM; K562 CD11b/CD18 adhesion to fibrinogen, ATPlite luminescence; AID 1499;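 active means 10 µM primary screen giving 50% or more activity, confirmed by 40% or more on retest at that dose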
Mac1 fbg inh: inhibitors of human CD11b/CD18 binding to fibrinogen. actives 0.54% (n = 93,000). AID 1497. K562 CD11b/CD18 adhesion to fibrinogen, ATPlite luminescence; Mn2+ added to activate the integrin. P05107+P11215. inhibition, % at 10 µM;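 active means primary inhibition of 50% or more at 10 µM, then 40% or more on retest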
D1 allo mod: allosteric modulators of human D1 dopamine receptor. actives 5.9% (n = 58,000). B-score at 10 µM. HEK293 D1, CRE-luciferase, dopamine EC30 potentiation; actives deviate in either direction. P21728;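 active means luminescence count or its row- and column-corrected plate score outside the 99.7% band of the plate's sample wells, on either side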
Active calls of the source: *; x = no result given; ! = repeats disagree.

SMILES | PTK2B oligo ant | DAT uptake mod | FAK inh | CD11b adhes enh | Mac1 fbg inh | D1 allo mod
CCC1=C(OC(=O)N(CC)CC)N2C(=O)OC(=NCC(=O)OC)[C@]2(Cc2ccccc2)[C@H]2C1=CC[C@H]1C(=O)N(c3ccccc3)C(=O)[C@H]12 | x | -0.288 | x | x | x | x
CCOc1ccccc1NC(=O)CN(c1ccc(C)cc1)S(=O)(=O)c1c(C)noc1C | -1.84 | 1.6 | 4.4 | 8.9 | -18.8 | 1.42
CCn1c(NC2CCCCC2)nc2ccccc21 | -0.31 | 0.407 | 0.8 | 1.7 | 4.6 | -3.39*
CC1CCN(c2nc3ccc(C(=O)N4CCN(Cc5ccc6c(c5)OCO6)CC4)cc3s2)CC1 | x | x | -1.9 | -4.2 | 55.8* | x
CCN1CCN(Cc2ccc(NC(=O)Nc3ccccc3)cc2)CC1 | x | -0.558 | -4.1 | 0.7 | 8.6 | -5.76*
Cc1ccc(NC(=O)N(C2=NCC(C)S2)c2ccccc2)cc1 (configuration not stated) | 0.11 | 1.9 | 0.0 | x | x | 0.784
CCc1nnc(NC(=O)c2ccc(OC)cc2OC)s1 | 1.09 | 0.251 | 1.2 | 1.3 | 16.7 | -4.83*
Cc1cccc(C(=O)N[C@H](C(=O)OCC(=O)NC(=O)c2cccn2C)C(C)C)c1 | x | x | x | 6.2 | 7.1 | x
CCc1ccc(-c2cc(C(=O)Nn3cnnc3)c3ccccc3n2)cc1 | 0.24 | 0.0148 | -1.6 | -7.3 | 77.9* | x
Cc1nn(Cc2n[nH]c(=S)n2Cc2ccccc2)c(C)c1Cl | 2.28 | -0.596 | 6.6 | 3.5 | -0.9 | x
Cc1cc(C(=O)NCc2cc(C)n(C)n2)sc1-c1ccccc1 | -0.85 | 1.71 | -1.9 | -0.1 | 10.6 | -3.24*
CCCSc1nsc(NC(=O)C(c2ccccc2)c2ccccc2)n1 | -3.12* | -0.137 | 0.5 | -6.9 | 98.3* | x
CCCCC1=CC2=CC(=O)C(C)(OC(=O)CC)C(=O)C2=CN1CCc1ccc(Br)cc1 (configuration not stated) | x | -0.916 | x | x | x | x
COC(=O)C1CN(S(=O)(=O)c2ccccc2)CCN1S(=O)(=O)c1ccccc1 (configuration not stated) | -2.57 | 0.27 | -0.5 | -4.1 | 5.3 | x
O=S(=O)(c1cccs1)N1CN(Cc2ccccc2)c2nc3ccccc3nc21 | 0.28 | 1.99 | 2.2 | -2.8 | -1.9 | x
Cc1cc(/C=N/n2cnnc2)c(C)n1-c1ccc(OCc2ccc(Cl)cc2Cl)cc1 | -0.02 | -0.377 | 0.2 | -7.7 | 99.2* | x
O=[N+]([O-])c1ccc(O)c(N=Cc2sc3ccccc3c2O)c1 | -2.09 | x | x | x | x | x
N#CCCN1CCN(C(=S)c2ccc(-c3cccc(Cl)c3)o2)CC1 | 0.4 | 2.42* | -0.9 | -0.4 | 8.7 | 1.04
CC1CCCN(c2nc3ccsc3c(=O)s2)C1 (configuration not stated) | 0.34 | -0.628 | -1.7 | 3.9 | 42.7 | 3.84*
Cc1sc(CO)c(Sc2ccccc2)c1C(=O)O | x | x | -5.6 | x | x | x
Cc1cc(C)n2nc(-c3sccc3-n3cccc3)cc2n1 | -0.22 | -2.61* | -3.7 | -1.6 | 5.5 | x
Cn1c(NC(=O)c2ccco2)cc(=O)n(C)c1=O | 0.47 | 7.87* | -0.9 | -0.9 | -0.2 | 0.16
COc1nc(C)ccc1-c1noc(-c2ccccn2)n1 | -0.18 | 0.573 | 1.9 | -0.3 | 14.6 | -4.06*
O=[N+]([O-])c1cc(-c2nnc(C34CC5CC(CC(C5)C3)C4)o2)cc([N+](=O)[O-])c1 | -1.37 | x | 2.8 | 2.1 | -6.6 | x
CCC(c1nnnn1CC1CCCO1)N(CCN1CCOCC1)Cc1cc2cc(C)ccc2[nH]c1=O (configuration not stated) | 0.11 | -1.8* | -0.6 | 8.3 | 12.8 | -0.404
SMILES | PTK2B oligo ant | DAT uptake mod | FAK inh | CD11b adhes enh | Mac1 fbg inh | D1 allo mod
CC1CCc2nc(NC(=O)C3CCCO3)sc2C1 (configuration not stated) | 0.33 | -0.657 | -0.4 | -4.4 | 5.1 | -4.61*
COC(=O)[C@H]1[C@@H](C)N(Cc2ccccc2)C(=O)N[C@H]1c1cccc(C(F)(F)F)c1 | x | -1.25 | x | x | x | x
O=C(Nc1ccc2c(c1)OCCO2)c1coc2ccccc2c1=O | x | x | x | -6.3 | 51.7* | x
COc1ccc(C(=O)N/N=C/c2ccc3cccc(OCc4ccccc4)c3n2)cc1 | -3.99* | 1.62 | 8.6 | -1.3 | 18.1 | x
Cc1ccc2nc3sc(C(=O)N4CCOCC4)c(N)c3cc2c1 | 0.13 | -0.0735 | 0.5 | 1.2 | -4.6 | -5.51*
Cc1cc(C)c(OCCCCNCc2ccccc2)c(Cl)c1 | 0.39 | 0.218 | -1.9 | x | x | x
Cc1cc(N2CCN(C(=O)c3ccco3)CC2)nc(-c2ccccc2)n1 | -1.17 | -0.523 | x | -0.4 | 2.0 | -3.68*
